# Measured values as given in the supplement of paper PMC10338343.
# ± gives the standard deviation.
# How the values were obtained:
# [1] = test system: MILI (PIWIL2) piRISC loaded with L1MC piRNA (26 nt); assay: pre-steady-state target cleavage rate (min^-1); guide: L1MC piRNA 5'p-UAACUAAAUACUAUGCAAGCUGUAGG; higher = faster piRNA-guided slicing of the target;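 further: 1 nM active piRISC with 0.1 nM target library at 33 °C single turnover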
# In short: (§1)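 Cleave-'n-Seq measured uncleaved targets by sequencing after a transcribed, DNA-blocked target RNA library […] was mixed with 1 nM active affinity-purified piRISC holding one synthetic guide, with or without 500 nM GTSF1 partner protein, at 33 °C in HEPES–potassium acetate buffer for 0–8 or 0–960 min. Counts were normalised to depth and to weakly complementary targets, three trials were pooled, and k3 was capped at 0.0001 min^-1. A burst-and-steady-state fit gave the pre-steady-state cleavage rate.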
# [2] = test system: EfPiwi piRISC loaded with L1MC piRNA (26 nt); assay: pre-steady-state target cleavage rate (min^-1); auxiliary factor: 500 nM Ephydatia muelleri Gtsf1; guide: L1MC piRNA 5'p-UAACUAAAUACUAUGCAAGCUGUAGG; MIWI and MILI are mouse PIWI proteins and EfPiwi is from a freshwater sponge; tags in brackets are library labels; higher = faster piRNA-guided slicing of the target
# In short: as §1
# [3] = auxiliary factor: 500 nM mouse GTSF1
# [4] = auxiliary factor: none (no GTSF1)
Sequence,"pre-steady-state target cleavage rate [1, 3]","pre-steady-state target cleavage rate [1, 4]",pre-steady-state target cleavage rate [2]
UCCUCCUACAGGUUGCAUAGUAUUUAGUUA,0.264 ± 0.013,0.00924 ± 0.0019,0.0556 ± 0.013
UCCUGGAACACCUUGCUUAGUAUUUAGUUA,0.155 ± 0.028,0.00581 ± 0.0019,0.0036 ± 0.0033
UCCUGGAUCAGGUUGCAAAGUAUUUAGUUA,0.121 ± 0.011,0.00902 ± 0.0027,0.0172 ± 0.0054
UCCUCCUACAGCUUGGUUAGUAUUUAGUUA,0.269 ± 0.016,0.00996 ± 0.0021,0.0149 ± 0.006
UCCUGGAUGUCGUUAGCAUAGUAUUUAGUUA,0.0539 ± 0.012,0.00456 ± 0.0029,0.00456 ± 0.0035
UCCUGGUACAGCUUGCAUAGUACUUUAGUUA,0.147 ± 0.024,0.00705 ± 0.0032,0.00549 ± 0.0027
UCCUGGAUGUCCUUGCAUAGUAUGUUAGUUA,0.0434 ± 0.0088,0.00471 ± 0.0025,0.00355 ± 0.0035
UCCUGGAUGUCCUCGCAUAGUAUUUAGUUA,0.0711 ± 0.01,0.00777 ± 0.0022,0.00388 ± 0.0033
UCCUGCUACAGCUUGCAUAGUAUUUAGUUC [g2:g25:cont:t1C],0.317 ± 0.021,0.0145 ± 0.0033,0.0645 ± 0.016
UCCUGGAUCAGCUUGCAUAGUAUUUAGUAUA,0.233 ± 0.021,0.00809 ± 0.0032,0.0115 ± 0.0043
UCCUGGAUGUGCAUGCAUAGUAUUUAGAAA,0.0733 ± 0.013,0.00295 ± 0.0029,0.00304 ± 0.0022
UCCUGGAACAGCUACCAUAGUAUUUAGUUA,0.174 ± 0.016,0.00403 ± 0.0022,0.00309 ± 0.0026
UCCUGCUACAGCUUGCAAAGUAUUUUGUUA,0.139 ± 0.026,0.00325 ± 0.0025,0.00625 ± 0.0028
UCCUGGAUGGGCUUGCAUAGUAUUUAGUUA,0.17 ± 0.021,0.0171 ± 0.0035,0.0238 ± 0.0063
UCCUCCUACAACUUGCAUAGUAUUUAGUUA,0.266 ± 0.019,0.0079 ± 0.0018,0.0806 ± 0.024
UCCUGGAACAGGAUGCAUAGUAUUUAGUUA,0.285 ± 0.016,0.0116 ± 0.0027,0.00753 ± 0.0018
UCCUGGAUCAGCUUGCAUAGUAUUUAAGUUA,0.251 ± 0.025,0.0108 ± 0.0029,0.00608 ± 0.0023
UCCUGGAUGUCCUUGCAUAGUAUUUAGAUA,0.118 ± 0.018,0.00265 ± 0.0023,0.00461 ± 0.0029
UCCUGGAUGAGCUUGCUUAGUAUUUAGUUA,0.17 ± 0.01,0.00685 ± 0.0025,0.00629 ± 0.0027
UCCUGGAUGAGCUUGGAUAGUAUUUAGUUA,0.163 ± 0.011,0.00612 ± 0.0024,0.0043 ± 0.0033
UCCUGGUACAGCUUGCAUAGUAUUUUGUUA,0.118 ± 0.024,0.00398 ± 0.0037,0.00618 ± 0.003
UCCUGGAACAGCAUGCAUUGUAUUUAGUUA,0.204 ± 0.016,0.00901 ± 0.0024,0.00504 ± 0.002
UCCUGGUAGAGCUUGCAUAGUAUUUAGUUA,0.245 ± 0.015,0.00842 ± 0.0022,0.0138 ± 0.0044
UCCUGGUACAGCUUGCAAAGUAAUUAGUUA,0.207 ± 0.03,0.00414 ± 0.0027,0.00305 ± 0.0021
UCCUGGAUCUGCAUGCAUAGUAUUUAGUUA,0.209 ± 0.015,0.00837 ± 0.0023,0.0798 ± 0.021
UCCUCCUACAGCUUGCAUAGUAUUUAGUA,0.177 ± 0.021,0.00474 ± 0.0025,0.00701 ± 0.0026
